Values joined by “and” are separate entries in the source; they are usually repeats but may differ in a detail not shown here. Equal values may be shown once. Records with an inconclusive call do not appear. Active and inactive are the calls of the source. Calls follow the shape of the dose curve; as a rule, active = well fitted curve in the direction sought with a large enough effect; inconclusive = small, poorly fitted or top-dose-only effect, or another doubt; inactive = no such curve, though single readings can be large; an effect the other way counts as inactive or inconclusive.
How the values were obtained:
[1] = qHTS of pediatric cancer cell lines to identify multiple opportunities for drug repurposing: Primary screen for NB-EBc1 cells (AID 1347095); also: potency is read from the fitted curve at half-maximal effect
Method in brief: (§1)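 Cells plated at 500-1,000/well in growth medium, compounds added after 5 h. MIPE tested at 11 points (from 0.78 nM), NPC at 8 points (from 0.59 nM). CellTiter-Glo luminescence after 48 h; concentration-response curves from primary screen.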

[2] = qHTS of pediatric cancer cell lines to identify multiple opportunities for drug repurposing: Primary screen for U-2 OS cells (AID 1347096); also: nearly all actives have a fitted effect of over 50% in size; also: potency is read from the fitted curve at half-maximal effect
Method in brief: (§2)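 Cells (500-1,000/well) in growth media were settled 5 h at 37 degrees C, then given compounds for 48 h. Viability was read as CellTiter-Glo luminescence. Primary runs used MIPE at 11 points (0.78 nM-46 µM) and NPC at 8 points (0.59 nM-46 µM); follow-ups used 11 points.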

[3] = qHTS of pediatric cancer cell lines to identify multiple opportunities for drug repurposing: Primary screen for Saos-2 cells (AID 1347097); also: nearly all actives have a fitted effect of over 40% in size; also: potency is read from the fitted curve at half-maximal effect
Method in brief: as §1

[4] = qHTS of pediatric cancer cell lines to identify multiple opportunities for drug repurposing: Primary screen for NB1643 cells (AID 1347099); also: nearly all actives have a fitted effect of over 50% in size; also: potency is read from the fitted curve at half-maximal effect
Method in brief: as §1

[5] = qHTS of pediatric cancer cell lines to identify multiple opportunities for drug repurposing: Primary screen for LAN-5 cells (AID 1347100); also: potency is read from the fitted curve at half-maximal effect
Method in brief: as §2

[6] = qHTS of pediatric cancer cell lines to identify multiple opportunities for drug repurposing: Primary screen for MG 63 (6-TG R) cells (AID 1347105); also: nearly all actives have a fitted effect of over 50% in size; also: potency is read from the fitted curve at half-maximal effect
Method in brief: as §1

[7] = qHTS of pediatric cancer cell lines to identify multiple opportunities for drug repurposing: Primary screen for control Hh wild type fibroblast cells (AID 1347106);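 also: series mostly up to about 46 µM; a drop in luminescence marks cytotoxicity and a rise apparent proliferation; nearly all actives have a fitted effect of over 55% in size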
Method in brief: as §2

[8] = qHTS of pediatric cancer cell lines to identify multiple opportunities for drug repurposing: Primary screen for Rh18 cells (AID 1347102); also: nearly all actives have a fitted effect of over 65% in size; also: potency is read from the fitted curve at half-maximal effect
Method in brief: as §2

[9] = qHTS of pediatric cancer cell lines to identify multiple opportunities for drug repurposing: Primary screen for RD cells (AID 1347104); also: nearly all actives have a fitted effect of over 55% in size; also: potency is read from the fitted curve at half-maximal effect
Method in brief: as §1

[10] = qHTS of pediatric cancer cell lines to identify multiple opportunities for drug repurposing: Primary screen for Rh30 cells (AID 1347107); also: series mostly up to about 46 µM; nearly all actives have a fitted effect of over 75% in size
Method in brief: as §2

[11] = qHTS of pediatric cancer cell lines to identify multiple opportunities for drug repurposing: Primary screen for SK-N-SH cells (AID 1347098); also: nearly all actives have a fitted effect of over 65% in size; also: potency is read from the fitted curve at half-maximal effect
Method in brief: (§3)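 Cells (500-1,000/well) rested 5 h, then received compounds for 48 h; metabolically active cells were measured by CellTiter-Glo luminescence. Final concentrations spanned up to 46 µM (MIPE, 11-point) or 0.59 nM-46 µM (NPC, 8-point) in primary screens, 11-point in follow-ups.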

[12] = qHTS of pediatric cancer cell lines to identify multiple opportunities for drug repurposing: Primary screen for BT-37 cells (AID 1347094); also: potency is read from the fitted curve at half-maximal effect
Method in brief: as §1

[13] = qHTS of pediatric cancer cell lines to identify multiple opportunities for drug repurposing: Primary screen for BT-12 cells (AID 1347101); also: nearly all actives have a fitted effect of over 25% in size; also: potency is read from the fitted curve at half-maximal effect
Method in brief: as §3

[14] = qHTS of pediatric cancer cell lines to identify multiple opportunities for drug repurposing: Primary screen for OHS-50 cells (AID 1347103); also: nearly all actives have a fitted effect of over 40% in size; also: potency is read from the fitted curve at half-maximal effect
Method in brief: as §3

[15] = qHTS of pediatric cancer cell lines to identify multiple opportunities for drug repurposing: Primary screen for Rh41 cells (AID 1347108); also: nearly all actives have a fitted effect of over 70% in size; also: potency is read from the fitted curve at half-maximal effect
Method in brief: as §1

[16] = qHTS of pediatric cancer cell lines to identify multiple opportunities for drug repurposing: Confirmatory screen for NB1643 cells (AID 1347109); also: nearly all actives have a fitted effect of over 45% in size
Method in brief: as §2

[17] = qHTS of pediatric cancer cell lines to identify multiple opportunities for drug repurposing: Confirmatory screen for A673 cells (AID 1347110);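 also: potency is read from the fitted curve at half-maximal effect; cells exposed to compound for 48 h before the viability read; nearly all actives have a fitted effect of over 65% in size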
Method in brief: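 Viability was read as ATP luminescence (CellTiter-Glo) after 48 h of compound exposure at 37 C in A673 cells seeded at 500-1,000/well. Titrations reached 46 uM final, with 11 points in the confirmatory screen. Concentration-response curves were fitted directly.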

[18] = qHTS of pediatric cancer cell lines to identify multiple opportunities for drug repurposing: Confirmatory screen for BT-12 cells (AID 1347112); also: nearly all actives have a fitted effect of over 55% in size
Method in brief: as §2

[19] = qHTS of pediatric cancer cell lines to identify multiple opportunities for drug repurposing: Confirmatory screen for LAN-5 cells (AID 1347113); also: nearly all actives have a fitted effect of over 65% in size
Method in brief: as §2

Measured: Potency

COc1ccc(COc2cc3oc(=O)c4cc(C(C)O)ccc4c3cc2OC)cc1 (stereo not given)
active: [1] 10.5 µM | [3] 14.8 µM | [6] 18.7 µM
inactive: [2] | [4] | [5]

Nc1ncnc2nc(-c3ccc(N4CCOCC4)nc3)cc(-c3cccc(Br)c3)c12
inactive: [1] | [3] | [6] | [7]

O=c1ncn2nc(Sc3ccc(F)cc3F)ccc2c1-c1c(Cl)cccc1Cl
inactive: [1] | [4] | [8] | [9] | [6] | [7] | [10]

Cc1ccccc1C(C(=O)NC1CCCC1)N(C(=O)Cn1cnc2ccccc21)c1cccc(F)c1 (stereo not given)
inactive: [1] | [2] | [11] | [5] | [6] | [7] | [10]

N=c1nc(N2CCCCC2)cc(N)n1O
not listed: [9] | [16] | [17] | [18] | [19]
inactive: all other assays above

Cc1ccc(N(CC2=NCCN2)c2cccc(O)c2)cc1
active: [14] 27.3 µM and 30.9 µM
inactive: [12] | [1] | [2] | [4] | [5] | [8] | [9] | [6] | [7] | [10]

C1COC(NC(C2CC2)C2CC2)=N1
not listed: [16] | [17] | [18] | [19]
inactive: all other assays above

Cc1ccnc(NS(=O)(=O)c2ccc(NC(=O)Nc3ccc(S(=O)(=O)Nc4nccc(C)n4)cc3)cc2)n1
active: [12] 10.9 µM | [1] 14.8 µM | [13] 24.3 µM
inactive: [2] | [4] | [8] | [14] | [9] | [6] | [7] | [10]

CC1(C)CNc2cc(NC(=O)c3cccnc3NCc3ccncc3)ccc21
inactive: [2] | [9] | [7] | [10]
active: [1] 9.35 µM | [5] 20.9 µM

CCCc1nn(C)c2c(=O)[nH]c(-c3cc(S(=O)(=O)N4CCN(C)CC4)ccc3OCC)nc12
inactive: [12] | [1] | [2] | [3] | [11] | [5] | [8] | [6] | [7] | [10]

CCc1cc(Nc2nccc(-c3c(-c4ccc(OC)c(C(=O)Nc5c(F)cccc5F)c4)nc4ccccn34)n2)c(OC)cc1N1CCC(N2CCN(S(C)(=O)=O)CC2)CC1
active: [3] 18.7 µM | [11] 21.5 µM | [6] 18.7 µM
inactive: [2] | [4] | [8]

Cn1c(=O)c(F)c(Nc2ccc(I)cc2F)c2c(=O)n(C[C@@H](O)CO)cnc21
inactive: [14] | [6] | [10]
active: [2] 5.9 µM | [11] 6.81 µM | [8] 20.9 µM | [9] 0.0296 µM

NC(N)=NC(=O)c1nc(Cl)c(N)nc1N
active: [17] 1.17 µM
not listed: [4] | [11]
inactive: all other assays above

O=C1CCCC2=C1C(c1[nH]ncc1Cl)N=C(Nc1nc3ccccc3o1)N2 (stereo not given)
inactive: [12] | [1] | [2] | [5] | [8] | [6] | [7] | [10]

Nc1nc2ccc(OC(F)(F)F)cc2s1
active: [17] 18.5 µM
not listed: [3] | [5] | [12] | [13] | [14] | [16] | [19]
inactive: all other assays above

NNCCc1ccccc1
inactive: [12] | [1] | [3] | [8] | [14] | [9] | [6] | [7] | [10]

COc1ccc2nc(S(=O)Cc3ncc(C)c(OC)c3C)[nH]c2c1 (stereo not given)
not listed: [4] | [13] | [14] | [16] | [17] | [18] | [19]
inactive: all other assays above

O=C1CCc2cc(OCCCCc3nnnn3C3CCCCC3)ccc2N1
not listed: [4] | [16] | [17] | [18] | [19]
inactive: all other assays above

CNCc1ccc(-c2[nH]c3cc(F)cc4c3c2CCNC4=O)cc1
active: [17] 0.147 µM
not listed: [1] | [4] | [5] | [9] | [11] | [12] | [16]
inactive: all other assays above

Nc1nc2c(ncn2COCCO)c(=O)[nH]1
not listed: [17]
inactive: all other assays above

O=C(Nc1cccnc1)N1CCC(Cc2cccc(Oc3ccc(C(F)(F)F)cn3)c2)CC1
inactive: [2] | [11] | [4] | [8] | [6] | [7] | [15]
active: [13] 10.9 µM | [14] 10.9 µM

Cc1n[nH]c(C)c1Cc1sc2c(c1C(=O)N1C[C@H](O)CO1)c(=O)n(C)c(=O)n2CC(C)C
active: [4] 1.05 µM
not listed: [3] | [5] | [15] | [16] | [17] | [18] | [19]
inactive: all other assays above

COc1ccc(CC2=NN3C([C@@H](CCc4ccccc4)[C@@H](C)O)=NC(C)C3C(=O)N2)cc1OC (stereo not given in full)
not listed: [4] | [10] | [11] | [15] | [16] | [17] | [18] | [19]
inactive: all other assays above

CCOC(=O)N1CCC(=C2c3ccc(Cl)cc3CCc3cccnc32)CC1
active: [1] 20.9 µM | [11] 30.7 µM | [14] 24.3 µM and 21.9 µM | [9] 29.9 µM | [6] 13.3 µM | [15] 23.5 µM and 23.7 µM
inactive: [2] | [7]

Cc1[nH]c(=O)c(C#N)cc1-c1ccncc1
not listed: [4] | [16] | [17] | [18] | [19]
inactive: all other assays above

CCCC(CCC)C(=O)O
not listed: [16] | [17] | [18] | [19]
inactive: all other assays above

— PubChem BioAssay (NCATS)
